Compound activity from PubChem BioAssay.
D1 agonist: Allosteric Agonists of the Human D1 Dopamine Receptor: qHTS. HEK293 T-REx D1 cells, calcium flux, agonist mode. activation, % at 2 µM. 360,000 compounds, 1% hits. D(1A) dopamine receptor (Homo sapiens), P21728; in the data active = activation above about 30%; note: 0% is about no effect
Target sequence (P21728 whole entry, looked up): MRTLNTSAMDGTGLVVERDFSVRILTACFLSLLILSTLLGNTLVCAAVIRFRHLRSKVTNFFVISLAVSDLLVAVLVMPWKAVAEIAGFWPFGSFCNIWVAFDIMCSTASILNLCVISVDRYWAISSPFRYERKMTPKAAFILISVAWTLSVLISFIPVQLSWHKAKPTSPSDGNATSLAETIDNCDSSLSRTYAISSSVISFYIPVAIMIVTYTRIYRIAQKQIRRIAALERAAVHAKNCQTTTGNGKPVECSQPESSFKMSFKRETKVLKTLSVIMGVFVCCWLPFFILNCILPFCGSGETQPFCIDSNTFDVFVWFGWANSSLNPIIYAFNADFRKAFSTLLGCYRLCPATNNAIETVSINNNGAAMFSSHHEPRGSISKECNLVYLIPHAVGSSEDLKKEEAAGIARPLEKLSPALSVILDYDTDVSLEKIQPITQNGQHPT
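Tetracycline-induced HEK293 TREx D1 cells, force-coupled to calcium signalling, were dye-loaded with a no-wash calcium kit. Compound was pin-added after a 10 s baseline. Fluorescence was read kinetically at 1 cycle/s for 180 s, with calcium rises flagged as agonism.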
D3 ag: qHTS of D3 Dopamine Receptor Agonist: qHTS | D3R DiscoveRx beta-arrestin cells, luminescence, 90 min | 410,000 compounds, 0.58% hits | D(3) dopamine receptor (Homo sapiens), P35462 | max activation, % | AID 652048, 2013; in the data active = max activation above about 30%; note: 0% is about no effect
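Agonist-mode cell screen: cells plated at 1500/well and incubated overnight at 37 °C, then exposed to library compounds for 90 min at 37 °C. Detection reagent was added for 30–60 min at room temperature, and luminescence was read.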
D1 antagonist: Antagonist of Human D 1 Dopamine Receptor: qHTS | activity change, negative = inhibition, % at 10 µM | 360,000 compounds, 3.2% hits | HEK293 TREx D1 cells, calcium flux, dopamine EC80; active compounds read low | AID 504652, 2011 | D(1A) dopamine receptor (Homo sapiens), P21728; in the data active = activity change below about -30%; note: % is set by controls: 0 for no effect and ±100 for the full control effect
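After overnight tetracycline induction at 30 C, force-coupled D1 HEK293 cells took up a no-wash calcium dye at room temperature. Compounds were added and monitored 180 s, and the response to EC80 dopamine was then recorded.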
DRD3 antagonist: qHTS of D3 Dopamine Receptor Antagonist: qHTS | D(3) dopamine receptor (Homo sapiens), P35462 | D3R cells, DiscoveRx beta-arrestin luminescence, antagonist mode; active compounds read low | max response, negative = inhibition, % | 360,000 compounds, 2.5% hits | AID 652054, 2013; in the data active = max response below about -50%; inconclusive = no clear call, values can overlap the other calls; note: % is set by controls: 0 for no effect and ±100 for the full control effect
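Cells expressing the human receptor were seeded at 1500 cells/well, incubated overnight at 37 degrees C in 5% CO2, then exposed to library compounds with dopamine controls for 90 minutes at 37 degrees C before luminescent detection.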
D1 PAM: Potentiators of Human D1 Dopamine Receptor: qHTS; potentiation, % at 10 µM; 360,000 compounds, 0.036% hits; D(1A) dopamine receptor (Homo sapiens), P21728; HEK293 TREx D1 cells, calcium flux, dopamine EC20 potentiation; in the data active = potentiation above about 30%; note: 0% is about no effect
The depositor's hits bear a star; ? = inconclusive; · = no result given. Compounds with a hit are over-represented: about 6.1% of the library has one in this group of screens.

SMILES | D1 agonist | D3 ag | D1 antagonist | DRD3 antagonist | D1 PAM
O=C(Nc1ccccc1Oc1cccnc1)C1CCCN(C/C=C/c2ccccc2)C1 (stereo unspecified) | 1 | -41 | -10 | -60* | -6
COc1cccc(/C=C(/C#N)c2ccc(F)cc2)c1OCc1cccc(C(=O)O)c1 | 1 | -6 | 17 | 13 | -1
COc1ccc(S(=O)(=O)N(CCCN2CCOCC2)Cc2ccc(OC)c(OC)c2)cc1 | 0 | -32 | -21 | -69* | 1
Cc1cc(NS(=O)(=O)c2cn(C)c(C)n2)ccc1Br | 3 | -11 | 6 | · | -2
COc1ccc(CN(C)CC(=O)NC(=O)NCc2ccccc2)c(OC)c1 | -1 | -4 | -55* | -20 | -9
CCOC(=O)c1c(C=O)c(C)n(Cc2ccc(C)cc2)c1C | 104* | 2 | -56* | 39 | 18
O=c1cc(-c2c(F)c(F)c(F)c(F)c2F)oc2ccccc12 | 10 | -22 | -1 | -67* | -1
Cc1ccccc1CN1CCN(S(=O)(=O)c2ccc(F)cc2)CC1 | -1 | -1 | -9 | -78* | -5
O=c1cc(CN2CCOCC2)c2ccccc2o1 | · | 43* | · | 21 | ·
COc1ccc(C(=O)Nc2ccccc2CCC2CCCCN2C)cc1 (stereo unspecified) | · | 0 | · | · | ·
CC(=O)Nc1ccc(S(=O)(=O)N2CCN(c3ccc(C)c(C)c3)CC2)cc1 | 1 | -4 | -3 | · | -4
COc1ccc(CN2COc3ccc4c(C)cc(=O)oc4c3C2)cc1 | 0 | 0 | 5 | · | 1
O=C(NCCS(=O)(=O)N1CCN(c2ccccc2)CC1)c1ccccc1F | 2 | -7 | 8 | -4 | -7
CCOc1ccc2noc3c2c1C(=O)c1ccccc1-3 | 98* | 1 | -24 | 12 | 2
COc1cc(NC(=O)C2CCN(C(=O)c3sc4nc[nH]c(=O)c4c3C)CC2)cc(OC)c1OC | 0 | -9 | 13 | · | 2
Cc1c(N=Cc2c(O)n(C)c(=O)c3ccccc23)c(=O)n(-c2ccccc2)n1C | -1 | 33* | 9 | 42 | -5
Cc1nn(CC(=O)Nc2ccc(C(C)C)cc2)c(=O)c2c(C)n(-c3ccc(Cl)cc3)nc12 | 1 | 1 | 3 | · | 0
COc1ccc(CN2CC(COCc3ccccc3)Oc3ccccc3S2(=O)=O)cc1 (stereo unspecified) | · | 41* | · | 0 | ·
Cn1nc(C(F)(F)F)c(CN2CC(C)(C)C2=O)c1N1CCOCC1 | 0 | -9 | -31* | -23 | -5
CCOC(=O)c1[nH]c2ccccc2c1NC(=S)Nc1cccc(C)c1 | -2 | -9 | 9 | -53* | -4
COc1ccc(-c2cc(C3CCN(c4cc(Cl)nc(N)n4)CC3)[nH]n2)cc1 | 17 | 37* | 2 | 21 | -1
CC(C)Oc1cccc(C(=O)Nc2ccc(N3CCN(C)CC3)cc2)c1 | -1 | 1 | -57* | 2 | -11
COc1ccccc1OCCn1cc(/C=N/NC(=O)c2ccncc2)c2ccccc21 | 2 | 3 | 7 | 9 | -15
COc1cccc(OC)c1OCCCCN1CCCC1 | 3 | -16 | -4 | 0 | -3
CCCCCNc1nc(N2CCCC2)c2c(c1C#N)CCN(C)C2 | 5 | 1 | 23 | -66* | 4
SMILES | D1 agonist | D3 ag | D1 antagonist | DRD3 antagonist | D1 PAM
COc1ccc(N2CCN(CCNC(=O)Nc3ccc(Cl)cc3)CC2)cc1 | 38* | -29 | -3 | ? | -2
CCC(=O)N1c2ccc(S(=O)(=O)CCC(=O)NCc3cccc(OC)c3)cc2CC1C (stereo unspecified) | -1 | 1 | -15 | · | 3
Cc1ccc2c(c1)nnn2C1CCN(CC(=O)Nc2ccccc2N2CCOCC2)CC1 | 3 | -29 | -30* | ? | -13
COc1ccc(OCCSc2ncccn2)cc1 | 2 | -3 | -6 | -17 | 1
CCN(c1ccccc1)S(=O)(=O)c1ccc(NC(=S)NC(=O)c2cccs2)cc1 | 4 | -11 | 5 | -74* | -6
CCC(=O)O[C@H]1CC[C@H]2[C@@H]3CCc4cc(O)ccc4[C@H]3CC[C@]12C | · | 17 | · | · | ·
COc1ccccc1C(=O)NCCN1CCC(n2c(=O)[nH]c3ccccc32)CC1 | · | -16 | · | 0 | ·
COc1ccc(-n2nnnc2C(c2ccccc2)N2CCN(C/C=C/c3ccccc3)CC2)cc1 (stereo unspecified) | · | -13 | · | -118* | ·
CCCc1c(C(=O)Nc2ccc(F)cc2C)cnn1-c1ccccc1 | 5 | -16 | -24 | 11 | -11
S=c1[nH]nc(-c2ccco2)n1-c1cccc2ccccc12 | -2 | 1 | 21 | -74* | 1
CC(=O)c1ccc(NC(=O)CSc2cn(CC(=O)N3CCCCCC3)c3ccccc23)cc1 | 4 | -6 | -14 | · | -4
CC[C@H](C)[C@H](NC(=O)[C@H](Cc1ccccc1)NC(=O)[C@H](C)NC(=O)[C@H](CC(=O)O)NC(=O)[C@H](CCCCN)NC(=O)[C@H](CO)NC(=O)[C@@H]1CCCN1C(=O)[C@@H]1CCC(=O)N1)C(=O)NCC(=O)N[C@@H](CC(C)C)C(=O)N[C@@H](CCSC)C(N)=O | · | 11 | · | · | ·
CC(C)c1cnc2c(c1SCC(=O)c1ccc(Cl)cc1)c(=O)n(C)c(=O)n2C | 3 | -5 | 15 | · | -1
CC(C)(C)C(=O)Nc1cc(-c2cccc(Br)c2)nn1-c1ccccc1 | 2 | -2 | -1 | · | 5
Cc1cccc(C)c1-n1ncc(C(=O)Nc2ccc3c(c2)OCCO3)c1C1CCN(C(=O)OC(C)(C)C)CC1 | 0 | 5 | 27 | · | 4
CCOC(=O)C1CCN(Cc2cn[nH]c2-c2ccccc2)CC1 | 2 | -8 | 6 | -66* | -8
Cc1nc2ccc(S(=O)(=O)NC(C(=O)N3CCn4c3nc3ccccc34)C(C)C)cc2s1 (stereo unspecified) | 1 | 6 | -55* | -9 | -6
COc1cc(C(=O)OCC(=O)NCCC2=CCCCC2)cc(OC)c1OC | 0 | -5 | -2 | 12 | -3
CCCN1C(=O)CN(C2CCCCCC2)C(=O)C1c1ccc(OCC)c(OC)c1 (stereo unspecified) | -5 | -11 | -6 | · | 0
CN(C)CCCC(C)(O)C(Cc1ccccc1)c1ccccc1 (stereo unspecified) | 6 | -18 | 20 | -58* | -7
Cc1cccc(OCc2ccc(-c3nc(C#N)c(NCc4cccnc4)o3)o2)c1 | 5 | -2 | -12 | · | -1
COc1cc(OC)nc(Nc2nc(C(N)CCc3ccccc3)cs2)n1 (stereo unspecified) | · | 34* | · | 7 | ·
COc1ccc(C2CC(=O)c3cc(-c4nc(-c5cccc([N+](=O)[O-])c5)cs4)c(=O)n(-c4ccccc4N)c3C2)cc1 (stereo unspecified) | 4 | -6 | 9 | · | 0
